Rows were chosen to be rich in hits. Some 1.2% of all compounds tested hit in one or more screens of this group.
SRC1 inh = inhibits human SRC1 coactivator. Q15788. HEK293 GAL4-SRC1 luciferase reporter, luminescence. inhibition, % at 3.6 µM. hit rate 0.12% among 360,000. AID 588354;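 active means inhibition above the campaign mean plus 3 SD, with each screening campaign given its own cutoff, cut at about 60% in these data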;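 further: 0% = DMSO treated cells and 100% = gossypol at 36 µM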
NR2F2 inh = inhibitors of human COUP-TFII (NR2F2); P24468; HEK293T NGFI-A luciferase reporter, luminescence; inhibition, % at 8.6 µM; hit rate 0.7% among 370,000;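 active means inhibition above a per-plate cutoff, mean inhibition of test wells between control levels plus 3 SD, cut at about 38% in these data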;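 further: cells cotransfected with COUP-TFII expression vector driving the NGFI-A reporter; 0% = median of COUP-TF2 test wells and 100% = reporter-only cells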
Efflux pump mplx = antifungal efflux pump inhibition, Nile Red retention; S. cerevisiae Candida pump triplex; hit rate 0.44% among 330,000; AID 485275; inhibition, % at 10 µM;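 active means plate passing quality check with inhibition over a set limit, or well fluorescence over plate mean plus 4 SD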;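 further: Nile Red retained in pooled yeast measured as flow cytometry median fluorescence; 0% = buffer negative control and 100% = Enniatin B positive control; higher means more Nile Red kept so more efflux inhibition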
NCOA3 inh = inhibits human SRC3 coactivator; hit rate 0.17% among 360,000; inhibition, % at 3.6 µM; HEK293 GAL4-SRC3 luciferase reporter, luminescence; AID 588352;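 active means inhibition above a per-campaign cutoff, the mean of all compounds plus 3 SD, cut at about 60% in these data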;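 further: 0% = DMSO-treated cells and 100% = gossypol-treated cells at 36 µM; higher means less SRC3-driven luciferase light from the GAL4 reporter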
NCOA2 inhibitor = inhibits human steroid receptor coactivator 2; Q15596; HEK293 GAL4-SRC2 luciferase reporter, luminescence; inhibition, % at 9 µM; hit rate 0.17% among 370,000;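 active means inhibition above the mean inhibition of all tested compounds plus 3 SD, set per campaign, cut at about 52% in these data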;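 further: 0% = DMSO treated cells and 100% = cells given Gossypol at 36 µM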
Target sequence (Q15596 whole entry, looked up, the tested form may be a part): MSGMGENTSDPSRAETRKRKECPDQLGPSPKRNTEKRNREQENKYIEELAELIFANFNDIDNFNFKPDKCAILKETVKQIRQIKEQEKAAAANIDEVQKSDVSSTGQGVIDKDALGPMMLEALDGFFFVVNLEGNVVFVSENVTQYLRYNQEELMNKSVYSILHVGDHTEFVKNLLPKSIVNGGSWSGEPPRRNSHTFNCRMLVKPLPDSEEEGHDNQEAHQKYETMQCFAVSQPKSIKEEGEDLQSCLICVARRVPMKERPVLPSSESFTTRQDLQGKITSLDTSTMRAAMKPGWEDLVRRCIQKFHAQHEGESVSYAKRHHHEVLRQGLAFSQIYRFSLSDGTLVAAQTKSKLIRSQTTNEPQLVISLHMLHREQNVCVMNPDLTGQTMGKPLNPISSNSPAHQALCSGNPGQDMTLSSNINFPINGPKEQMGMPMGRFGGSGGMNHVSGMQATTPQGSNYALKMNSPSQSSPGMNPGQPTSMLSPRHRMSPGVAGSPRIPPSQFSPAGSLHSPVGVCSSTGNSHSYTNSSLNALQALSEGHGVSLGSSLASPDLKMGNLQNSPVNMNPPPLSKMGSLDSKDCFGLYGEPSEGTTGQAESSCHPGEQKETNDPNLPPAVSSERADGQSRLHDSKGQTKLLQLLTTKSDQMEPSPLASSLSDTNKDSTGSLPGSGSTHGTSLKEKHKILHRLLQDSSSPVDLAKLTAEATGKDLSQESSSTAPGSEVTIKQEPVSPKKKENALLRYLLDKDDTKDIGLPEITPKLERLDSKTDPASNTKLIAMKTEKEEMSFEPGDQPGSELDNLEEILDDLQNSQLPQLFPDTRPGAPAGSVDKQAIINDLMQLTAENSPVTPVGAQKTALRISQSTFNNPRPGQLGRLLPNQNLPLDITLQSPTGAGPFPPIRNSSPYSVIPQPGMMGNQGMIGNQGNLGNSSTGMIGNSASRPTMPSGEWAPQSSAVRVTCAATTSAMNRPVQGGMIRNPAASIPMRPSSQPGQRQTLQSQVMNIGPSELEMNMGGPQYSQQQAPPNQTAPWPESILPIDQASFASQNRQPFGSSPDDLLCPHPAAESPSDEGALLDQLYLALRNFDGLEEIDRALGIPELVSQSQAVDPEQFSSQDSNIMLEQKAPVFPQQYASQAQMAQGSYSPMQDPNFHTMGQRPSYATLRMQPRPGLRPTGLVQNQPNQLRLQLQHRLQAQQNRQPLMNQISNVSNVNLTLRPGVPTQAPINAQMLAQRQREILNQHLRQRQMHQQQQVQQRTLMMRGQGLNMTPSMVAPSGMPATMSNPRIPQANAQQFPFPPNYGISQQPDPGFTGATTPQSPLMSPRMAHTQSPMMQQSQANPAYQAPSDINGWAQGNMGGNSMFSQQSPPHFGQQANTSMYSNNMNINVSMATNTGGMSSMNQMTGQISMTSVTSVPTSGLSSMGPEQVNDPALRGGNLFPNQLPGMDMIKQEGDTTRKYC
NR5A2 inv ag = NR5A2 inverse agonism in reporter assay; O00482; HEK293T StAR-luciferase reporter, LRH-1 transfected, 24 h; inhibition, % at 3.6 µM; hit rate 0.13% among 360,000; AID 602396;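 active means inhibition above the mean inhibition of all tested compounds plus 3 SD, cut at about 73% in these data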;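 further: 0% = DMSO wells and 100% = reporter-only cells lacking LRH-1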
Yeast cmpd fluor = counter-screen for efflux pump inhibitors: compound fluorescence; shares compounds with Efflux pump mplx; hit rate 4% among 1,700; fluorescence ratio to DMSO, % at 10 µM; S. cerevisiae AD/pABC3, flow cytometry; AID 588517;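 active means fluorescence ratio to DMSO above its plate's cutoff, the plate mean ratio plus 5 SD, cut at about 210% in these data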;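 further: unstained yeast with no Nile Red so the signal is compound autofluorescence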
Mdr1 pump inh = blocks the Candida albicans Mdr1 efflux pump in yeast; shares compounds with Efflux pump mplx; S. cerevisiae AD/CaMDR1, Nile Red efflux, flow cytometry; inhibition, % at 10 µM; hit rate 1% among 1,700; AID 588518; in the data active means inhibition above about 26%;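 further: 0% = DMSO vehicle and 100% = reference inhibitor; higher means more Nile Red retained so more efflux inhibition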
CaCdr2 efflux inh = Candida Cdr2 efflux pump inhibition; shares compounds with Efflux pump mplx; S. cerevisiae AD/CaCDR2, Nile Red retention, flow cytometry; Nile Red retention ratio vs DMSO, % at 10 µM; hit rate 4% among 1,700; in the data active means Nile Red retention ratio vs DMSO above about 190%;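 further: higher ratio means more blocking of Cdr2 efflux of the dye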
Cdr1 pump inh = Candida Cdr1 efflux pump inhibition. S. cerevisiae AD/CaCDR1, Nile Red efflux, flow cytometry. shares compounds with Efflux pump mplx. inhibition, % at 10 µM. hit rate 1% among 1,700;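 active means inhibition above the screen-wide mean plus twice its standard deviation, cut at about 32% in these data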
An asterisk follows results filed as active; x = no result shown; + = active, no number.

SMILES | SRC1 inh | NR2F2 inh | Efflux pump mplx | NCOA3 inh | NCOA2 inhibitor | NR5A2 inv ag | Yeast cmpd fluor | Mdr1 pump inh | CaCdr2 efflux inh | Cdr1 pump inh
CCOc1cccc(-c2nc(C(N)=O)c3[nH]c(=O)n(-c4cccc(Cl)c4)c3n2)c1O | 3 | 5 | 0 | -3 | -9 | -8 | 105 | 0 | 123 | 0
Oc1nc(-c2ccc(Br)cc2)n2ccncc12 | -6 | -1 | 0 | 7 | -10 | 1 | x | x | x | x
CCc1cccc(C)c1NC(=O)c1ccc(CN2CCc3ccccc3C2)cc1 | 12 | 5 | 22* | 5 | 15 | 18 | 116 | 0 | 114 | 0
COc1ccc(CC(=O)O/N=C(\N)c2ccc(Br)cc2)cc1OC | -11 | 28 | 0 | 4 | 22 | -15 | x | x | x | x
Cc1ccc(Nc2nc(Cl)nc(NC(C)(C)C)n2)cc1 | -57 | -16 | 1.1* | -69 | -32 | -83 | 172 | 1 | 100 | 0
COc1ccc(CN2CCNC(=O)C2CC(=O)N(C)CCc2cnn(C)c2)c(F)c1 (centres undefined) | -44 | -13 | 0 | -14 | -19 | -8 | x | x | x | x
CCCCCOC(=O)C1=C(C)NC(=O)NC1c1ccc2c(c1)OCO2 (centres undefined) | -6 | -15 | 0 | -18 | 13 | 4 | x | x | x | x
Cc1nc(SCC(=O)O)c(C#N)c2c1CCCC2 | 7 | -3 | 0 | -1 | 2 | -10 | x | x | x | x
O=C(COc1ccc(-c2ccccc2)cc1)NNC(=O)Nc1ccc(F)cc1F | 4 | -3 | 3.0* | -23 | 0 | 7 | 109 | 0 | 110 | 0
Nc1c(-c2ccccc2)cnc2ncnn12 | -13 | 6 | 1.7* | -13 | 22 | -15 | 97 | 0 | 91 | 0
Cc1ccccc1S(=O)(=O)Nc1ncnc2sccc12 | -6 | -3 | 0 | -13 | 2 | 3 | x | x | x | x
COc1c(C)cc(Br)cc1C(=O)Nc1ccccc1N1CCN(C(=O)c2ccccc2)CC1 | 5 | 12 | 1.0* | 5 | 4 | 4 | 106 | 0 | 94 | 0
CCN(CC)S(=O)(=O)c1cc([N+](=O)[O-])ccc1N1CCC(C(N)=O)CC1 | -2 | -3 | 0 | 9 | 2 | 14 | x | x | x | x
CCOc1ccc(-n2cnnn2)cc1S(=O)(=O)NC1CC1 | 18 | -7 | 0 | 16 | 12 | -1 | x | x | x | x
N#C/C(=C/c1ccc(O)c(O)c1)C(=O)NCc1ccc(Cl)cc1 | -12 | -4 | 0 | -20 | -1 | 7 | x | x | x | x
CC(O)[C@H]1CNC(=O)C(=O)N1CCc1cc(C(F)(F)F)cc(C(F)(F)F)c1 (some centres undefined) | 10 | -9 | 0 | 15 | -23 | -4 | x | x | x | x
Cc1ccc(C)c(Cn2nnc3c(=O)[nH]c(C4CCN(S(=O)(=O)c5ccc(S(=O)(=O)NC6CC6)cc5)CC4)nc32)c1 | 6 | -6 | 3.1* | -3 | -20 | -4 | 99 | 0 | 105 | 0
Cc1ccc(C2=NN(S(C)(=O)=O)C(c3cccs3)C2)cc1 (centres undefined) | -94 | -36 | 0 | -98 | -21 | -124 | x | x | x | x
O=C(Nc1ccc2c(c1)OCCO2)C1CC1c1ccccc1 (centres undefined) | -37 | -22 | 0 | -48 | -2 | -76 | x | x | x | x
CCN(CC)S(=O)(=O)c1ccc(N2CCOCC2)c(NC(=O)CCC2CCCCC2)c1 | -16 | -11 | 13* | 1 | 8 | 9 | 101 | 0 | 94 | 0
O=C(Oc1ccc2c(c1)OCO2)c1cccs1 | 1 | -11 | 0 | 9 | -28 | 6 | x | x | x | x
O=c1[nH]c(C2CCN(S(=O)(=O)c3ccccc3C(F)(F)F)CC2)nc2c1nnn2Cc1cccc(F)c1 | -20 | 17 | 3.1* | -12 | 2 | -5 | 100 | 0 | 114 | 0
COc1ccccc1NC(=O)CNc1ccc(F)c(Cl)c1 | -2 | 3 | 14* | 2 | 6 | 2 | 113 | 0 | 114 | 0
CCc1cc(CNC(=O)c2ccc(OC)c(OC3CCN(C(C)C)CC3)c2)on1 | -1 | 17 | 0 | 7 | -37 | 6 | x | x | x | x
Cc1cc(NC(=O)CCC(=O)N(CC(=O)NC2CCCC2)Cc2ccc(F)cc2)no1 | -2 | 8 | 0 | 7 | 5 | -11 | 110 | 0 | 114 | 0
SMILES | SRC1 inh | NR2F2 inh | Efflux pump mplx | NCOA3 inh | NCOA2 inhibitor | NR5A2 inv ag | Yeast cmpd fluor | Mdr1 pump inh | CaCdr2 efflux inh | Cdr1 pump inh
COc1ccc2c(c1)cc1c(=O)n(CC(=O)NCCCOC(C)C)nc(C)n12 | -13 | 2 | 0 | -11 | -4 | -20 | x | x | x | x
O=C(NCCCN1CCOCC1)C(=O)N/N=C/c1ccccc1O | -1 | 14 | 0.8* | 9 | -8 | -7 | 111 | 0 | 101 | 0
Nc1cc(Nc2ccccc2)c2nonc2c1[N+](=O)[O-] | 2 | -25 | 1.4* | 10 | -5 | 7 | 105 | 0 | 93 | 0
CC(C(=O)NC1CCCCCC1)n1cc([N+](=O)[O-])cn1 (centres undefined) | -4 | -9 | 0 | -19 | -5 | -10 | x | x | x | x
Cc1ccc(S(=O)(=O)Nc2ccc3nc(C)sc3c2)cc1 | 16 | x | 0 | 16 | x | 20 | x | x | x | x
O=C(Oc1c(-c2ccccc2)c(=O)n2c3c(cccc13)CC2)c1ccccc1 | -6 | 17 | 0 | -24 | -3 | -11 | 161 | 0 | 91 | 3
N#Cc1cnc2ncnn2c1-c1ccccc1 | 7 | 12 | 0 | 2 | -14 | 14 | x | x | x | x
CCC(C)c1ccc(C(C)NC(=S)NC2CCCCC2)cc1 (centres undefined) | 5 | 9 | 1.5* | 1 | 35 | 16 | 99 | 0 | 95 | 0
CCOc1ccccc1-c1nc(C(N)=O)c2[nH]c(=O)n(-c3cccc(C)c3)c2n1 | 9 | -6 | 0.7* | 18 | 6 | 22 | 94 | 1 | 114 | 1
C[n+]1ccccc1/C=C/c1ccc([N+](=O)[O-])cc1 | -1 | 2 | 1.4* | 7 | 1 | 26 | 133 | 1 | 120 | 0
CC(C)c1ccccc1-n1c(SCc2cc(=O)oc3ccc4ccccc4c23)nnc1-c1cccnc1 | -13 | 10 | 15* | 5 | -8 | -11 | 103 | 0 | 98 | 0
CCOC(=O)N1C/C(=C\c2ccccc2)C(=O)/C(=C/c2ccccc2)C1 | 4 | 28 | x | 26 | -140 | -2 | x | x | x | x
O=Cc1cn(CC(=O)Nc2ccc3c(c2)OCO3)c2ccccc12 | 2 | 26 | 1.1* | 15 | -3 | 15 | 104 | 0 | 109 | 0
